From PubChem
Shown are actives, neighbours in structure and some others; about 11% of the full set was active somewhere.
KDM4E inh = inhibitors of human JMJD2E histone demethylase; JMJD2E catalytic domain, FDH-coupled NADH fluorescence (FDH is formaldehyde dehydrogenase); Potency, µM (titrated, usually from 57.1 µM), for the others: top-dose activity change, negative = inhibition, actives largely listed as inhibitors; 230,000 compounds, 1.6% hits; AID 2147;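 further: potency means the concentration at half of the fitted maximal effect; 0% = wells with enzyme and -100% = buffer wells without enzyme; nearly all actives have a fitted effect of over 50% in size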
ALDH1A1 block = inhibitors of human aldehyde dehydrogenase 1A1; Potency, µM (top dose mostly 75.3 µM), for inactives: at the highest dose activity, negative = inhibition, actives largely listed as inhibitors; Purified ALDH1A1, NADH fluorescence, propionaldehyde substrate; 220,000 compounds, 7.3% hits; P00352;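 further: potency means the concentration at half of the fitted maximal effect; plate controls were no enzyme wells and a reference inhibitor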
Target sequence (P00352 whole entry, looked up): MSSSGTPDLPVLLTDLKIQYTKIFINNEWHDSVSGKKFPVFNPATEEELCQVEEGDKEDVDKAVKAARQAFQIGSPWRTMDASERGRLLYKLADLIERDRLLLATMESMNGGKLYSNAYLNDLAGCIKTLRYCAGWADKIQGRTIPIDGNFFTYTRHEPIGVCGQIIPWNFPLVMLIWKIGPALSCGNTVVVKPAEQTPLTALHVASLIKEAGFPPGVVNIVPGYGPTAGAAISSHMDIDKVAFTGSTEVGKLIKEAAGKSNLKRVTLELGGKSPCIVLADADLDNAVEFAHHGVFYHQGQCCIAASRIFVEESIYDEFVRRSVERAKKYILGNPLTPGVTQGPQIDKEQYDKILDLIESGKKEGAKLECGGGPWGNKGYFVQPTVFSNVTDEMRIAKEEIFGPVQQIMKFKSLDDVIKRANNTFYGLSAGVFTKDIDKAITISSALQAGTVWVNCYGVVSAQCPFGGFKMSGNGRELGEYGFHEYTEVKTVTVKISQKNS
HPGD inh = HPGD (human) dehydrogenase inhibition | P15428 | AID 894 | Potency, µM, for the others: at the top dose activity change, negative = inhibition, most hits filed as inhibitors | 150,000 compounds, 4.3% hits | purified HPGD, NADH fluorescence kinetic, PGE2 substrate; further: potency means the concentration at half of the fitted maximal effect
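NADH formation kinetics: reaction with 30 uM PGE2 and 1 mM NAD+ (final), 20 nM enzyme, Tris-HCl pH 8 with Tween 20, after 15 min compound preincubation at room temperature. Fluorescence change, last versus first of five reads.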
PNC assembly inh = blocks assembly of the perinucleolar compartment; 140,000 compounds, 3.1% hits; AID 2417; activity change (PNC), negative = inhibition, % at 10 µM; PC3M PTB-GFP, PNC prevalence imaging, 16 h; hits give low values;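 active means readout at or below -70, meaning at least 70% loss of cells showing the perinucleolar compartment, a nuclear body marking cancer cells; inconclusive means readout between -30 and a set limit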;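 further: plate controls were DMSO wells for no effect and camptothecin positive control wells for full effect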
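Compounds are pinned in duplicate onto adhered PC3M cells stably expressing GFP-tagged PTB and incubated 16 h at 37 C. Cells are then fixed, nuclei stained with Hoechst, and PNC-positive cells counted.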
Numbers without * were called inactive. Unless noted, the call rests on the fitted dose curve; in most records, active means well fitted inhibition curve with a large enough effect (not every such curve was filed as active); inconclusive means small, poorly fitted or top-dose-only effect, or another doubt; inactive means no such curve, though single readings can be large or run the other way. Unless noted, on the % scale 0 is the no-effect control and ±100 the full control effect.

`CC(=O)/C(=N\Nc1ccc(C)cc1)Sc1nncn1C` gave KDM4E inh -20%, ALDH1A1 block inconclusive, HPGD inh -10% and PNC assembly inh inconclusive.
Screening Cc1ccc(S(=O)(=O)NC(C)CCc2ccccc2)cc1 (centres undefined) returned KDM4E inh -4%, ALDH1A1 block 25µM*, HPGD inh -6% and PNC assembly inh 21.
C=CCn1c(N)c(C(=O)NCCC2=CCCCC2)sc1=S was read as KDM4E inh -14%, ALDH1A1 block 3.5µM*, HPGD inh 14µM* and PNC assembly inh -9.
Screening COc1ccc(N2C(=O)C3C(c4ccc(C(=O)O)cc4)NC(Cc4ccccc4)(C(=O)O)C3C2=O)c([N+](=O)[O-])c1 (centres undefined) returned KDM4E inh -28% and ALDH1A1 block 11µM*.
Screening CCOC(=O)CC(=O)CSc1nc2ccccc2c(=O)n1-c1ccc(C(=O)N2CCOCC2)cc1 returned KDM4E inh -10%, ALDH1A1 block -10%, HPGD inh -11% and PNC assembly inh -14.
Screening Cc1cc(C)n2nc(SCc3nnc(SCc4ccccc4C)s3)nc2n1 returned KDM4E inh 2%, ALDH1A1 block 13%, HPGD inh 25µM* and PNC assembly inh inconclusive.
CC(=O)NNC(=S)NC(=O)c1ccccc1 was read as KDM4E inh inconclusive and ALDH1A1 block 18µM*.
For Cc1ccc(C(=O)C(c2ccccc2)N2Cc3ccccc3C2=N)cc1 (centres undefined) the results were KDM4E inh 6.3µM*, ALDH1A1 block inconclusive, HPGD inh inconclusive and PNC assembly inh 6.
`CC[C@]1(c2ncc[nH]2)Cc2ccccc2O1` gave KDM4E inh 13%, ALDH1A1 block 1% and HPGD inh -8%.
COc1ccc(N2C(=O)C(Cl)=C(Nc3ccccc3OC)C2=O)cc1 was read as KDM4E inh -4%, ALDH1A1 block -2%, HPGD inh -26% and PNC assembly inh inconclusive.
CCC(=O)NC(=S)Nc1ccc2oc(-c3ccc(OC)cc3)nc2c1 was read as KDM4E inh 4% and ALDH1A1 block -7%.
`COc1cc(CN2CCN(C(C)C)C(CCO)C2)ccc1OCc1ccccc1` (centres undefined) gave KDM4E inh -2% and ALDH1A1 block 2%.
`O=C(NCc1ccccc1)N[C@@H](Cc1c[nH]c2ccccc12)C(=O)O` gave KDM4E inh -4%, ALDH1A1 block -2% and PNC assembly inh 2.
For CCc1ccc2oc(-c3cc(N)cc(C)c3O)nc2c1 the results were KDM4E inh -25%, ALDH1A1 block inconclusive, HPGD inh -5% and PNC assembly inh -107*.
Screening COc1cc(CNCc2ccncc2)cc(Br)c1OCc1ccccc1F returned KDM4E inh -4%, ALDH1A1 block -3%, HPGD inh -1% and PNC assembly inh -5.
`Clc1ccc(Nc2ccc(NCc3ccccc3)nn2)cc1` gave KDM4E inh inconclusive, ALDH1A1 block -10%, HPGD inh 5.6µM* and PNC assembly inh 3.
CCOc1ccc(N2C(=O)CS/C2=C(\C(Cl)=C(Cl)Cl)[N+](=O)[O-])cc1 was read as KDM4E inh 0%, ALDH1A1 block 22µM*, HPGD inh -5% and PNC assembly inh 50.
`O=C(N/N=C/c1ccc([N+](=O)[O-])s1)c1ccccc1` gave KDM4E inh -4% and ALDH1A1 block -5%.
For CC1=C(C(=O)OC2CCCC2)C(c2ccc(C)o2)C2=C(CC(c3cccs3)CC2=O)N1 (centres undefined) the results were KDM4E inh inconclusive, ALDH1A1 block 14µM*, HPGD inh -19% and PNC assembly inh inconclusive.
Screening CC1(C)C2C/C(=N\O)C(C)(/[N+]([O-])=C/c3cccc([N+](=O)[O-])c3)CC21 (centres undefined) returned KDM4E inh -9% and ALDH1A1 block 1%.
Screening Clc1ccc(/C=N/N2CCN(Cc3ccccc3Cl)CC2)cc1 returned KDM4E inh 5% and ALDH1A1 block -6%.
For Cn1c(CSc2nc3ccccc3s2)n[nH]c1=S the results were KDM4E inh -10%, ALDH1A1 block inconclusive, HPGD inh -28% and PNC assembly inh 13.
CCN1CCCC1CNC(=O)CSc1cc(=O)n(C)c2cc(Cl)ccc12 (centres undefined) was read as KDM4E inh 3%, ALDH1A1 block -4% and PNC assembly inh -1.
